Test results taken from ChEMBL document CHEMBL3988442, “University of Dundee, Small-Polar-MMV Screening Library” (2021).
In all, about 69,000 compounds went through this assay and about 1,000 (1.4%) showed an effect of 50% or more. This excerpt belongs to a sample that is enriched for strong results.

System: Leishmania donovani
Assay: Leishmania intramacrophage assay
Format: functional, organism-based
Parameters: scale not given: in the data most compounds retested in dose-response had high values

Structure (SMILES): Cc1cc2nc(O)c(O)nc2cc1S(=O)(=O)NC1CC1
- Percent Effect (30.3 µM, […]): 53.32%

Structure (SMILES): Cc1cc2[nH]c(=O)c(=O)[nH]c2cc1S(=O)(=O)NC1CCCCC1
- Percent Effect (30.3 µM, […]): 4.835%

Structure (SMILES): Cc1cc2[nH]c(=O)c(=O)[nH]c2cc1S(=O)(=O)NC1CCC(C)CC1 (stereo unspecified)
- Percent Effect (30.3 µM, […]): 6.826%

Structure (SMILES): O=C1CCCN1c1cccc(CNCc2nc(-c3ccco3)no2)c1
- Percent Effect (30.3 µM, […]): -19.6%

Structure (SMILES): CN(Cc1cc2n(n1)CCNC2)Cc1n[nH]c2c1CCCCC2
- Percent Effect (30.3 µM, […]): 33.41%

Structure (SMILES): Cc1ccc2[nH]c(CN(C)Cc3n[nH]c4c3CCC4)nc2c1
- Percent Effect (30.3 µM, […]): 65.71%

Structure (SMILES): Cc1ccc2[nH]c(CN(C)Cc3ccccc3C(=O)O)nc2c1
- Percent Effect (30.3 µM, […]): 25.21%

Structure (SMILES): Cc1ccc2nc(CN(C)Cc3[nH]nc4c3CCC4)[nH]c2c1C
- Percent Effect (30.3 µM, […]): 40.9%

Structure (SMILES): Cc1ccc2nc(CN(C)Cc3n[nH]c4c3CCCCC4)[nH]c2c1C
- Percent Effect (30.3 µM, […]): 99.15%

Structure (SMILES): COc1nc2cc(C)ccc2cc1CN(C)Cc1n[nH]c2c1CCCC2
- Percent Effect (30.3 µM, […]): 19.2%

Structure (SMILES): CC(C)C(C(=O)N1CCN(c2ccncc2)CC1)n1cncn1 (stereo unspecified)
- Percent Effect (30 µM, 30.03 µM): 24.05%

Structure (SMILES): CCOc1ccc(Cl)c(C(=O)N2CCCN(CC(N)=O)CC2)n1
- Percent Effect (30 µM): -7.749%

Structure (SMILES): N#Cc1cc2c(=O)n(CC(O)C(F)(F)F)ccc2[nH]c1=O (stereo unspecified)
- Percent Effect (30.3 µM, […]): 28.06%

Structure (SMILES): N#Cc1cc2c(=O)n(CC(O)Cc3ccccc3)ccc2[nH]c1=O (stereo unspecified)
- Percent Effect (30.3 µM, […]): 33.38%

Structure (SMILES): N#Cc1cc2c(=O)n(CC(O)c3cccc(O)c3)ccc2[nH]c1=O (stereo unspecified)
- Percent Effect (30.3 µM, […]): 52.32%

Structure (SMILES): Cc1cnc(N2CCC3(CC(=O)N(Cc4csc(C)n4)C3)C2)nc1.O=C(O)C(F)(F)F (stereo unspecified)
- Percent Effect (30.3 µM, […]): -11.16%

Structure (SMILES): CN1CCNC(=O)C12CCN(Cc1ccco1)CC2.O=C(O)C(F)(F)F.O=C(O)C(F)(F)F
- Percent Effect (30.3 µM, […]): 23.48%

Structure (SMILES): COCCC(=O)N1CCC2(CCN(Cc3cccc(F)c3)CC2)C1.O=C(O)C(F)(F)F
- Percent Effect (30.3 µM, […]): 10.96%

Structure (SMILES): O=C(O)C(F)(F)F.c1cnc(N2CCOC3(CCN(CC4CCOC4)CC3)C2)nc1 (stereo unspecified)
- Percent Effect (30.3 µM, […]): 38.06%

Structure (SMILES): Cc1ccc(CN2CCC3(CC2)CCN(Cc2ccoc2)CC3)cc1.O=C(O)C(F)(F)F.O=C(O)C(F)(F)F
- Percent Effect (30.3 µM, […]): 75.99%

Structure (SMILES): COCCC(=O)N1CCC2(CCN(Cc3ccc(C)cc3)CC2)C1.O=C(O)C(F)(F)F
- Percent Effect (30.3 µM, […]): 52.88%

Structure (SMILES): CC(=O)N1CCC12CCN(Cc1ccco1)CC2.O=C(O)C(F)(F)F
- Percent Effect (30.3 µM, […]): 4.08%

Structure (SMILES): CN1CCOCC12CCN(Cc1ccoc1)CC2.O=C(O)C(F)(F)F.O=C(O)C(F)(F)F
- Percent Effect (30.3 µM, […]): 10.68%

Structure (SMILES): COCC(=O)N1CCC2(CCN(Cc3ccc(C)cc3)CC2)CC1.O=C(O)C(F)(F)F
- Percent Effect (30.3 µM, […]): 16.03%

Structure (SMILES): COCCC(=O)N1CC2(CCN(Cc3cccc(Cl)c3)CC2)C1.O=C(O)C(F)(F)F
- Percent Effect (30 µM, 30.03 µM): 20.28%

Structure (SMILES): Cc1ccc(CN2CCC3(CC2)CCN(Cc2ccco2)CC3)cc1.O=C(O)C(F)(F)F.O=C(O)C(F)(F)F
- Percent Effect (30.3 µM, […]): 86.21%

Structure (SMILES): Cc1ccc(CN2CCOC3(CCN(CC4CCOC4)CC3)C2)cc1.O=C(O)C(F)(F)F.O=C(O)C(F)(F)F (stereo unspecified)
- Percent Effect (30.3 µM, […]): 54.23%

Structure (SMILES): Cc1cc(C(=O)N2C[C@@H]3OCCN(CCN4CCCC4)[C@@H]3C2)c(C)o1.O=C(O)C(F)(F)F
- Percent Effect (30.3 µM, […]): 6.684%

Structure (SMILES): Cc1cc(C(=O)Nc2ccc3c(ccn3CCN3CCOCC3)c2)on1
- Percent Effect (30.3 µM, […]): -2.631%

Structure (SMILES): CC(C)SCC(=O)N1CCc2c(nc(N(C)C)nc2N(C)C)C1
- Percent Effect (30 µM, 30.03 µM): 7.439%

Structure (SMILES): CC(C)C(C)(C#N)NC(=O)Cn1cc(C(N)=O)c(-c2ccccc2)n1 (stereo unspecified)
- Percent Effect (30.3 µM, […]): -11.84%

Structure (SMILES): CCOCC(=O)NCCn1ccc(-c2ccccn2)n1
- Percent Effect (30.3 µM, […]): 14.51%

Structure (SMILES): CCOc1ccc(Cl)cc1C(C(=O)O)N1CCOCC1 (stereo unspecified)
- Percent Effect (30.3 µM, […]): 26.6%

Structure (SMILES): CC(Cn1cncc1-c1cnn(C2CCCCC2)c1)N1CCCCC1.Cl (stereo unspecified)
- Percent Effect (30.3 µM, […]): 20.46%

Structure (SMILES): CC(O)CN1CCN(C(=O)CN(C)c2ccc(C#N)cn2)CC1 (stereo unspecified)
- Percent Effect (30.3 µM, […]): -1.14%

Structure (SMILES): Cc1ccc(CN2CCOC3(COCCN(Cc4ccncc4)C3)C2)o1.O=C(O)C(F)(F)F.O=C(O)C(F)(F)F.O=C(O)C(F)(F)F (stereo unspecified)
- Percent Effect (30.3 µM, […]): 5.942%

Structure (SMILES): O=C(O)C(F)(F)F.O=C(O)C(F)(F)F.c1cncc(-c2ccc3c(c2)CCC32CCN(Cc3nccs3)CC2)c1
- Percent Effect (30.3 µM, […]): 20.15%

Structure (SMILES): CS(=O)(=O)N1CCOCC2(CN(Cc3ccco3)CCO2)C1.O=C(O)C(F)(F)F (stereo unspecified)
- Percent Effect (30 µM, 30.03 µM): -12.04%

Structure (SMILES): Cc1ccc(CN2CCC3(CCN(Cc4ccncc4)CC3)CC2)cc1
- Percent Effect (30.3 µM, […]): 75.36%

Structure (SMILES): Cc1ccc(CN2CCN(Cc3ccncc3)CC2=O)cc1
- Percent Effect (30.3 µM, […]): -11.56%

Structure (SMILES): Cc1ccc(CN2CCCC3(CCN(Cc4ccoc4)CC3)C2)cc1.O=C(O)C(F)(F)F.O=C(O)C(F)(F)F
- Percent Effect (30.3 µM, […]): 70.84%

Structure (SMILES): Cn1ccnc1CN1CCC2(CC1)CCN(Cc1ccoc1)C2.O=C(O)C(F)(F)F.O=C(O)C(F)(F)F
- Percent Effect (30.3 µM, […]): 10.21%

Structure (SMILES): O=C(O)C(F)(F)F.O=C(O)C(F)(F)F.O=C(O)C(F)(F)F.c1coc(CN2CCOC3(COCCN(Cc4ccncc4)C3)C2)c1 (stereo unspecified)
- Percent Effect (30.3 µM, […]): 52.19%

Structure (SMILES): CN(C)CC(=O)N1CCC2(CCc3cc(-c4cccnc4)ccc32)CC1.O=C(O)C(F)(F)F.O=C(O)C(F)(F)F
- Percent Effect (30.3 µM, […]): 37.66%

Structure (SMILES): COCCC(=O)N1CC2(CCN(Cc3ccncc3)CC2)C1
- Percent Effect (30.3 µM, […]): 34.97%

Structure (SMILES): O=C(O)C(F)(F)F.O=C(O)C(F)(F)F.c1cncc(-c2ccc3c(c2)CCC32CCN(Cc3ccco3)CC2)c1
- Percent Effect (30.3 µM, […]): 59.2%
